PubChem BioAssay (EPA / NIEHS)
Active and inactive are the calls of the source. How the source made its calls: active means hit-call score of the fitted dose curve at least 0.9, where 1 is the maximum; inactive means score below 0.9.

Assay: CCTE_Shafer_MEA_acute_cross_correlation_HWHM: CCTE's Neural Acute Assay for Cross Correlation at Half Width at Half Maximum, Shafer Lab (AID 2284026)
Protocol: CCTE_Shafer_MEA_acute assay is conducted using Axion Biosystems 48 well microelectrode array (MEA) plates and Maestro recording system. Each well of the MEA plate contains a grid of 16 microelectrodes embedded in the culture surface. Electrically active cells, such as neurons, can be cultured over the electrodes, and electrical activity in these cells can be recorded extracellularly. The spontaneous firing of neurons is captured from each electrode on a microsecond timescale providing both temporally and spatially precise data. […] The CCTE_Shafer_MEA_acute assay uses primary cultures of rat cortical neurons. As these cultures mature over time, neural networks develop functional activity and form cohesive networks in which electrical activity can be highly coordinated. Baseline 40-minute recordings are made on days post-plating 13 or 15, followed by a secondary 40-minute recording after chemical exposure.CCTE_Shafer_MEA_acute_cross_correlation_HWHM is a component of the CCTE_Shafer_MEA_acute assay. It measures the distance along the x-axis (phase lag) from the left half maximum height to the center of the cross-correlogram of action potential firing during a recording in a microelectrode array (MEA) using Axion Biosystems Maestro 768 channel amplifier with the AxIS adaptive spike detector. Smaller values indicate a narrower correlogram (greater synchrony). The recordings before and after chemical treatment are used to calculate a percent change in the half width at half maximum of the cross-correlogram in each well.Data from the assay component CCTE_Shafer_MEA_acute_cross_correlation_HWHM was analyzed into 1 assay endpoint. This assay endpoint, CCTE_Shafer_MEA_acute_cross_correlation_HWHM, was analyzed in the negative analysis fitting direction relative to DMSO as the negative control and baseline of activity. Using a type of functional reporter, gain or loss-of-signal activity can be used to understand electrical activity.
Spontaneous activity in the cortical cultures was recorded using an Axion Biosystems Maestro 768 channel amplifier and Axion Integrated Studios (AxIS) v1.8 (or later) software. The amplifier recorded from all channels simultaneously (gain = 1200 x; sampling rate = 12.5 kHz/channel): raw signals were filtered with a Butterworth band-pass filter (300-5000 Hz), which filters out slower local field potentials leaving only fast potentials, i.e., "spikes", arising from extracellular currents associated with action potentials (Pine 2006; Wheeler and Nam 2011). On-line spike detection of filtered signals was conducted with the AxIS adaptive spike detector, using a threshold of 8x the root mean squared (rms) noise on each channel. Any electrodes with rms noise levels greater than 5 uV were grounded (e.g., no data were recorded). Once grounded, an electrode was grounded for the duration of the experiment. All recordings were conducted at 37 C. Wells were deemed usable if on the day of the exposure >/= 10 electrodes were active (defined as >/= 5 spikes/min). On DIV 13 or 15, a minimum of three wells from one cortical culture preparation were treated with each compound (0.03-40 uM). Prior to recording baseline activity, each mwMEA plate was placed in the Maestro at 37 C and allowed to sit for 20 min while firing rates stabilized. Baseline activity (40 min) was recorded before the addition of each compound. An additional 40 min of spontaneous activity was recorded in the presence of each compound. Changes in network parameters relative to baseline were assessed following compound treatment.

Row | Compound | outcome | AC50
1 | CO[Si](OC)(OC)c1ccccc1 | inactive | 
2 | O=C1CCCN1CCO | inactive | 
3 | C=C[Si](OC(C)=O)(OC(C)=O)OC(C)=O | inactive | 
4 | O=C(c1ccc(O)cc1)c1ccc(O)cc1O | inactive | 
5 | CCCCC(CC)COC(=O)c1ccccc1O (stereo unspecified) | inactive | 
6 | CN1C(=O)N(C)C(O)C1O (stereo unspecified) | inactive | 
7 | Nc1ncn([C@@H]2O[C@H](CO)[C@@H](O)[C@H]2O)c(=O)n1 |  | 7.72 µM (active)
8 | Nc1ccc(N)c(Cl)c1 | inactive | 
9 | CCCCC(CC)COCC1CO1 (stereo unspecified) | inactive | 
10 | CCO[Si](C)(OCC)OCC | inactive | 
11 | CCOC(=O)c1ccccc1C(=C1C=C(Br)C(=O)C(Br)=C1)c1cc(Br)c(O)c(Br)c1 |  | 11.8 µM (active)
